pPAFAH FP inh: inhibitors of human plasma PAF acetylhydrolase (pPAFAH); Q13093; recombinant pPAFAH, FP-rhodamine probe fluorescence polarization; inhibition, % at 3.39 µM; 1.5% of 330,000 active;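 active = inhibition above the mean inhibition across the screen plus 3 SD, cut at about 25% in these data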;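 also: inhibitors block binding of the rhodamine activity-based probe so polarization drops; 0% = enzyme with DMSO and 100% = wells lacking pPAFAH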
Rin1-Abl PPI inh: human Rin1-Abl interaction inhibition | 0.4% of 360,000 active | P00519+Q13671 | TR-FRET Rin1/Abl binding, biochemical | inhibition, % at 7.35 µM; in the data active = inhibition above about 5%, passing the limit was not always enough
PAFAH1B3 inh: blocks human PAF acetylhydrolase 1B catalytic subunit 3. 0.28% of 340,000 active. inhibition, % at 3.39 µM. recombinant PAFAH1B3, FP-rhodamine probe, fluorescence polarization;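 active = inhibition above the screen-wide average of all tested compounds plus 3 SD, cut at about 25% in these data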;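 also: 0% = enzyme with DMSO only and 100% = wells lacking PAFAH1B3 protein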
Target sequence (Q15102 whole entry, looked up): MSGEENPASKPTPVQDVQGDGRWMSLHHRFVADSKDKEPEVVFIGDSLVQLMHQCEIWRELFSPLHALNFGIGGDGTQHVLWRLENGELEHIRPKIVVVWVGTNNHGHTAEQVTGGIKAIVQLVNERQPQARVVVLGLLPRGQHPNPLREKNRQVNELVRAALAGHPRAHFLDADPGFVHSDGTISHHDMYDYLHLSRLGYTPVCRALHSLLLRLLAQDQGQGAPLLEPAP
eLon inh: inhibitors of E. coli Lon protease; P0A9M0; purified E. coli Lon protease, fluorescence polarization; inhibition, % at 7.94 µM; 0.42% of 360,000 active; in the data active = inhibition above about 13%, passing the limit was not always enough;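 also: 0% = enzyme with probe and DMSO and 100% = no enzyme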
PAFAH2 FP inh: PAFAH2 (human) inhibition. Q99487. recombinant PAFAH2, FP-rhodamine activity probe, fluorescence polarization. inhibition, % at 3.39 µM. 0.99% of 340,000 active. AID 492956;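 active = inhibition above the mean over all tested compounds plus 3 SD, cut at about 30% in these data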;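 also: inhibitors block probe labeling of enzyme so polarization drops; 0% = enzyme with DMSO and 100% = wells lacking PAFAH2 protein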
PAFAH1B2 inh: blocks human PAF acetylhydrolase 1b catalytic subunit 2; P68402; recombinant PAFAH1B2, FP-rhodamine activity probe, fluorescence polarization; inhibition, % at 3.39 µM; 1.2% of 340,000 active; AID 492953;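 active = inhibition above the mean of all tested compounds plus 3 SD, cut at about 24% in these data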;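 also: 0% = enzyme with DMSO and 100% = wells lacking PAFAH1B2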
PAFAH2 FP conf: PAFAH2 (human) inhibition, confirmed | shares compounds with PAFAH2 FP inh | recombinant PAFAH2, FP-rhodamine activity probe, fluorescence polarization | inhibition, % at 3.39 µM | 65% of 2,300 active;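 active = mean inhibition over three repeats above a set limit taken from the earlier primary screen, cut at about 30% in these data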;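 also: inhibitor blocks binding of rhodamine activity probe so polarization falls; 0% = enzyme with DMSO and 100% = wells lacking PAFAH2 protein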
* hit, by the source's call; / = not tested or not shown. Compounds with a hit are over-represented: about 3.1% of the library has one in this group of screens.

SMILES	pPAFAH FP inh	Rin1-Abl PPI inh	PAFAH1B3 inh	eLon inh	PAFAH2 FP inh	PAFAH1B2 inh	PAFAH2 FP conf
COc1cc(C(=O)OCC(=O)Nc2cccc(S(=O)(=O)N3CCCC3)c2)ccc1OCC(C)C	3	1	0	-7	45*	-7	45*
O=C(COC(=O)c1cccs1)Nc1ccccc1[N+](=O)[O-]	2	0	-3	-4	75*	3	68*
O=C1C=C(Nc2ccc(Cl)cc2Cl)CC(c2ccco2)C1 (configuration not stated)	19	-1	-2	-10	45*	5	37*
O=c1cc(-c2ccccc2)nc2cc(-c3ccc(F)cc3)[nH]n12	8	1	10	10	64*	20	0
O=C(Nc1cccc(C(=O)N2CCCCC2)c1)C1CCC1	/	-2	4	0	-10	0	/
Cc1cc(C)n2nc(C(=O)OCC(=O)Nc3ccc(C)c(S(=O)(=O)N4CCOCC4)c3)nc2n1	1	4	10	-6	4	3	/
CC1CC(C)CN(S(=O)(=O)c2cccc3nsnc23)C1 (configuration not stated)	4	2	-10	3	5	5	/
Cc1ccc(C(=O)OCC(=O)N2CCOCC2)cc1	2	4	12	-1	4	3	/
Cn1nccc1C(=O)OCC(=O)Nc1ccccc1	/	1	-4	-10	40*	-3	28
O=C(CN1C(=O)NC(c2ccccc2)(c2ccccc2)C1=O)NCc1ccc(F)cc1	-3	2	13	-10	3	11	/
Cc1cc(O)c(/C=N/OCc2ccc(Cl)cc2Cl)c(=O)o1	2	1	-1	-4	85*	17	77*
CCSC1=NSC2=NC(=O)/C(=C\c3coc4ccccc4c3=O)C(=N)N12	7	1	7	-352	33*	11	21
CN1CCN(CCCNC(=O)c2ccc(/C=C3\Sc4ccccc4N(Cc4ccc(F)cc4)C3=O)cc2)CC1	/	-1	10	-7	-11	2	/
O=C1C(=NO)CC(c2ccccc2)N1c1ccccc1 (configuration not stated)	/	0	0	-3	8	13	/
COC(=O)c1ccc(/C=C/C(=O)OCC(=O)Nc2cc(C)on2)cc1	-3	4	1	1	23	3	/
N#Cc1ccccc1NC(=O)COC(=O)c1cccs1	4	-1	-2	2	84*	5	63*
CCOCCOC(=O)NCCCCCCNC(=O)OCCOCC	3	1	9	-2	60*	1	47*
O=C1CCCCC1CCc1ccncc1 (configuration not stated)	/	5	4	-1	-4	3	/
CC(=O)Nc1cc(C(=O)OCC(=O)c2ccc(Cl)cc2Cl)ccc1C	0	-3	9	0	35*	12	21
C/C=C/C(=O)OCC(=O)Nc1ccccc1Br	3	-3	20	5	33*	-4	20
Cc1cc(C)cc(NC(=O)COC(=O)c2n[nH]c3ccccc23)c1	-10	-2	5	9	70*	3	65*
CCC(NCc1cccnc1)c1ccc(OC)c(OC)c1 (configuration not stated)	/	0	9	0	0	3	/
CCCNC(=O)C1(C)CCCN(C/C=C/c2ccccc2)C1 (configuration not stated)	/	0	/	-19	/	/	/
Cc1ccc(NC(=O)COC(=O)c2ccn(C)n2)cc1	3	0	-1	3	68*	1	63*
Cc1cccn2c(=O)c(C=NCCO)c(NCc3ccco3)nc12	1	-1	2	3	5	10	/
CC(C)=CC(=O)OCC(=O)Nc1ccc(Cl)cn1	3	2	5	-3	52*	5	43*
COc1ccccc1CNC(=O)COC(=O)c1ccc(C)s1	21	-3	3	-10	75*	4	62*
Cc1c(NS(=O)(=O)c2cccc(C(=O)Nc3cccc(F)c3)c2)c(=O)n(-c2ccccc2)n1C	/	4	6	16	-5	1	/

Bioassay records as filed in PubChem BioAssay.
